Source: PubChem BioAssay (NCI)
About 79,000 compounds went through this panel and 15% of them were active in at least one assay; those are over-represented in the sample as a whole. Values without a mark were called inactive. Activity calls are given as the source filed them. Cut-off read from the data, not from the text of the source: active = growth inhibition above about 70%; inactive = the rest. Where a SMILES comes first, the peptide text is derived from it. The star is where a group is joined. Boc = CC(C)(C)OC(=O)*; OSu = O=C1CCC(=O)N1O*

Columns and labels:
[1] = NCI Yeast Anticancer Drug Screen. Data for the rad50 strain (AID 155);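 note: 0% = growth of vehicle-only cultures of the same strain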; details: S. cerevisiae rad50 strain growth inhibition; at 50.0 µM; stronger effect = higher value
Outline: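 Readout: growth inhibition relative to vehicle-treated cultures. Compound exposure was carried out in a genetically defined yeast strain deficient in DNA damage repair.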

[2] = NCI Yeast Anticancer Drug Screen. Data for the mec2-1 strain (AID 157); details: S. cerevisiae mec2-1 strain, at 50.0 µM, stronger effect = higher value
Outline: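 Compounds were applied to mec2-1 yeast cells. Their growth was then compared with that of vehicle-treated cultures to give growth inhibition.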

[3] = NCI Yeast Anticancer Drug Screen. Data for the sgs1 mgt1 strain (AID 161);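 note: 0% = growth of cultures given vehicle only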; details: S. cerevisiae sgs1 mgt1 strain, at 50.0 µM, stronger effect = higher value
Outline: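 Yeast cells carrying a defined DNA-repair defect were exposed to test compounds. Growth inhibition was measured relative to vehicle-treated controls.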

[4] = NCI Yeast Anticancer Drug Screen. Data for the cln2 rad14 strain (AID 165);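 note: 0% = growth equal to vehicle treated cultures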; details: S. cerevisiae cln2 rad14 strain, at 50.0 µM, stronger effect = higher value
Outline: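 Strain: cln2 rad14 yeast, altered in cell cycle control and DNA damage repair. Read-out: growth inhibition vs vehicle.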

[5] = NCI Yeast Anticancer Drug Screen. Data for the bub3 strain (AID 167); details: S. cerevisiae bub3 mutant strain, at 50.0 µM, stronger effect = higher value
Outline: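 Readout: yeast growth inhibition, expressed relative to vehicle-only wells. The test organism is a mutant strain from a panel with lesions in DNA repair or checkpoint genes.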

[6] = NCI Yeast Anticancer Drug Screen. Data for the mlh1 rad18 strain (AID 175); details: S. cerevisiae mlh1 rad18 strain growth inhibition; at 50.0 µM; stronger effect = higher value
Outline: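 A repair-deficient yeast strain is exposed to test compound, and growth is scored relative to vehicle-treated controls.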

Structure (SMILES)	growth inhibition [1]	growth inhibition [2]	growth inhibition [3]	growth inhibition [4]	growth inhibition [5]	growth inhibition [6]
O=C1NC(=O)c2ccccc2/C1=C/c1ccc2c(c1)OCO2	-16.6%	-8.25%	-13.3%	-32.5%	-2.6%	-26.6%
[Mn+2].[Mn+2].c1ccc2c(c1)-c1nc-2nc2[n-]c(nc3nc(nc4[n-]c(n1)c1ccccc41)-c1ccccc1-3)c1cc3c4nc5nc(nc6[n-]c(nc7nc(nc([n-]4)c3cc21)-c1ccccc1-7)c1ccccc61)-c1ccccc1-5	15.4%	-0.9%	-8.75%	-21.2%	0.4%	21.8%
NC(CCCNCc1ccccc1)C(=O)O (stereo unspecified)	31.9%	6.85%	1.65%	12.3%	36.9%	16.3%
CSc1ccc(C2=CCCCC2)cc1	-4.35%	-1.7%	0.05%	-15%	0.95%	17.9%
CC(C)C1OCCOCCO1	9.45%	-12.1%	-18.5%	-21.5%	-9.4%	9.45%
c1ccc2c(c1)Cc1ccccc1-2	1.5%	-17.2%	-10.6%	-19.5%	-20.9%	-19.1%
O=c1c[n+](-c2ccccc2)[nH]o1	41.2%	-12.1%	22.1%	5.5%	7.7%	27.5%
CC(=O)OCC(OC(C)=O)C(OC(C)=O)C(OC(C)=O)C(S)S (stereo unspecified)	5.2%	50.1%	30.1%	-4.2%	29.9%	28.9%
O=C(c1no[n+]([O-])c1C(=O)c1csc2ccccc12)c1csc2ccccc12	-9.7%	-2.2%	-31.9%	-39.9%	-10.3%	-0.25%
Cc1cc[n+](C2=C([O-])C3=C(C(=O)C2=O)C2c4ccccc4C3c3ccccc32)c(C)c1	98.5% (active)	98.7% (active)	98.8% (active)	98.3% (active)	90.2% (active)	97.5% (active)
COc1cccc2c1C(=O)c1c(O)c3c(c(O)c1C2=O)CC(O)(C(O)CO)CC3OC1CC(N2CCSCC2)C(O)C(C)O1 (stereo unspecified)	87.7% (active)	87.5% (active)	88% (active)	84% (active)	85.8% (active)	90.3% (active)
CCCCCC(=O)OCC(COC(=O)CCCCC)OC(=O)CCCCC	-2.65%	23.1%	-5.05%	12.6%	10.9%	20.6%
O=[N+]([O-])c1ccccc1C=NC12CC3CC(CC(C3)C1)C2	15%	-9.15%	9.95%	-49.2%	-15.3%	3.45%
CC(C)CC(O)C(C)C (stereo unspecified)	-18.3%	-15.8%	0.15%	31.3%	-6.8%	1.35%
O=C(CC(C(=O)c1cccs1)c1cccs1)c1ccsc1 (stereo unspecified)	-4.2%	-24.1%	10.6%	11.1%	2.9%	-4.1%
C=Cc1c(C)c(C)c(C=C)c(C)c1C	-3.85%	6.65%	-8.2%	4.75%	-10.2%	-17.3%
C=C1[C@H](OCC(C)C)[C@@H](OCC(C)C)[C@@H](O)C(C)(C)/C=C/[C@H](C)C(=O)[C@@]2(O)C[C@H](C)[C@H](O)[C@@H]2[C@H]1OCC(C)C	-37.9%	-45%	-9.85%	-36.3%	-12.8%	-68.8%
CC(C)(C)c1c(C#N)nnc2cc(-c3ccccc3)nn12	7%	8.85%	21.9%	25.1%	-17.3%	9.15%
COC(=O)/C=C(\C(=O)OC)c1cc(C)c2cc(C(C)C)ccc(C)c1-2	4.25%	-22.2%	13%	13.8%	-7.5%	17.9%
CC(=O)NC(CCCCN)C(=O)NCc1ccccc1 (stereo unspecified)	-1.95%	-12%	-12.1%	11.1%	-19%	-20.4%
CC(=O)NNc1ccc(C(=O)O)cc1	13.2%	1%	1.85%	-13.4%	-2.7%	-2.4%

Structure (SMILES)	growth inhibition [1]	growth inhibition [2]	growth inhibition [3]	growth inhibition [4]	growth inhibition [5]	growth inhibition [6]
COc1ccc(-c2c3c(nc4nc(SC)nc(SC)c24)CCCC3)cc1OC	1.15%	-10.4%	1.25%	1.15%	-2.65%	6.8%
CN(C)CC(CN(C)C)C(=O)c1ccc(OC2OC(CO)C(O)C(O)C2O)cc1 (stereo unspecified)	-4.95%	-3.15%	-18.4%	5.15%	-9.35%	2.05%
CC(C)(C)OC(=O)NC(Cc1ccc(O)cc1)C(=O)NC(CCCCN)C(=O)NC(Cc1ccc(O)cc1)C(=O)NC(CCCCN)C(=O)ON1C(=O)CCC1=O (stereo unspecified) (Boc-YKYK-OSu; configuration not given here)	-12.2%	-15.5%	-6.7%	29.1%	-2.8%	4.45%
CC(=O)OCCOC(C)=O	15.2%	4.35%	-5.1%	19.9%	21.3%	1.45%
CNC(=O)NCCc1c[nH]c2ccccc12	-35.9%	-19.9%	-49.1%	-24.1%	-26.7%	-40.9%
Fc1ccccc1C1CC(c2ccc3ccccc3c2)=Nc2ccccc2S1 (stereo unspecified)	30.9%	12.1%	18.4%	13.4%	10.4%	34.4%
CN(C)c1nc(N(C)C)n2c(-c3ccccc3[N+](=O)[O-])nnc2n1	48.3%	18.4%	22%	23.4%	13.3%	33.4%
CC(C)(C)NNC(=O)/C(=C/c1ccc(Oc2ccc(Cl)c(Cl)c2)cc1)NC(=O)c1ccccc1	7.45%	1.1%	2.1%	-4.2%	-1.6%	16.1%
COC(=O)CC(=O)c1cccc([N+](=O)[O-])c1	8.95%	-22.1%	-3.15%	16.5%	-26.8%	0.15%
O=C1C(c2ccccc2)=C(O)c2cccc3cccc1c23	-24.4%	-33.5%	-13%	13.4%	-3.65%	-57.6%
NC(CSSCC(N)Cc1ccccc1)Cc1ccccc1 (stereo unspecified)	-4.25%	-9.45%	-9.2%	14.8%	-27.5%	25.9%
CN1CCC(CO)CC1	-12.8%	-2.7%	-2.65%	9.05%	11.8%	-8.4%
BrC1C2=C(c3ccccc31)C(Br)c1ccccc12 (stereo unspecified)	14.9%	4.05%	15.3%	28.8%	-12.3%	1.7%
O=C(Oc1ccccc1)Oc1c(Cl)cc([N+](=O)[O-])cc1[N+](=O)[O-]	25%	1.4%	5.25%	10.9%	0.45%	15.5%
CC(=O)NC(Cc1cc(I)c(OC(C)=O)c(I)c1)C(C)=O (stereo unspecified)	5.45%	7.1%	0.7%	14.6%	4%	-18.4%
CC(=O)OCCn1c(C)nc2cc(Cl)c(Cl)cc21	33.1%	5.45%	16.3%	31.9%	23.7%	36.2%
CCCCOC(=O)C(C)OC(=O)/C=C\C(=O)OC(C)C(=O)OCCCC (stereo unspecified)	7.5%	-7.5%	6.9%	4.05%	2.4%	15.9%
O=P(Nc1ccc(Cl)cc1)(c1ccc(Cl)cc1)c1ccc(Cl)cc1	17.6%	6.05%	4.05%	-16.1%	-0.15%	20.9%
C[Si](C)(COC(N)=O)Cc1ccccc1	-28.1%	-12.6%	-15.5%	-1.2%	-10.6%	-32%
CCc1ccc(NS(=O)(=O)c2ccc3ccccc3c2)cc1	96% (active)	97.5% (active)	96.9% (active)	94.6% (active)	96.5% (active)	96.4% (active)
